# Assay results: ChEMBL document CHEMBL1961873, “Compounds: GSK PKIS; Assays: Nanosyn kinase panel” (2012)
# Molecular target: T1, Serine/threonine-protein kinase TBK1 (Homo sapiens) (UniProt Q9UHD2);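 note: values are mean inhibition of TBK1, screened as part of the GSK published kinase inhibitor set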
# T1 sequence (whole entry): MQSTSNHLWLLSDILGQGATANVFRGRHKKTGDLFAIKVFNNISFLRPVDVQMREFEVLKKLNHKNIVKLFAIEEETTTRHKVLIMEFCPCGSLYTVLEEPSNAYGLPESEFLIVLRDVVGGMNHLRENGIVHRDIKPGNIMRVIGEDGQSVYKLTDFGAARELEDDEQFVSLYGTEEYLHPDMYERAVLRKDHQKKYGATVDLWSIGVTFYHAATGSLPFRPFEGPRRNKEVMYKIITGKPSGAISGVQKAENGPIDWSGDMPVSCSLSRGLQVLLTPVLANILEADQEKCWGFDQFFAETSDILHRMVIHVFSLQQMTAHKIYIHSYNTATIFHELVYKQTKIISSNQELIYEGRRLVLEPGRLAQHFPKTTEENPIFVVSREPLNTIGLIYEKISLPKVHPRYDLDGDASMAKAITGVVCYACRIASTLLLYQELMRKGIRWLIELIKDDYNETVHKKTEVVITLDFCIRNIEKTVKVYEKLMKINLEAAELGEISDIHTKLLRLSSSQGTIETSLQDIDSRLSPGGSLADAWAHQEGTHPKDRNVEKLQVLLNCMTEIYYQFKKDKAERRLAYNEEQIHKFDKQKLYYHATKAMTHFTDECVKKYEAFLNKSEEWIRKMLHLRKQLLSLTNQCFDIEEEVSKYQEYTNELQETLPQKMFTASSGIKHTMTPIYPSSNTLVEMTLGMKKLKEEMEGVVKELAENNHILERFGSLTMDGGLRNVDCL
# Settings: at 1 µM
row,Structure (SMILES),inhibition
1,NC(=O)c1cc(-c2ccncc2)cc(-c2ccccc2)c1N,9.27%
2,COc1cc2ncn(-c3cc(OCc4cccs4)c(C(N)=O)s3)c2cc1OC,16.7%
3,COc1ccc(C2=C(N3CCc4ccccc43)C(=O)NC2=O)cc1,7.18%
4,NS(=O)(=O)c1ccc(N/N=C2\C(=O)Nc3ccc(C(=O)NCCCn4ccnc4)cc32)cc1,30.4%
5,O=C(Nc1n[nH]c2nc(-c3ccc(O)cc3)c(Br)cc12)C1CC1,22.6%
6,Clc1ccc(CNc2nccc(-c3cnn4ncccc34)n2)cc1,2.91%
7,CS(=O)(=O)CCNCc1ccc(-c2ccc3ncnc(Nc4ccc(OCc5ccccc5)c(Br)c4)c3c2)o1,1.05%
8,c1ccc(Oc2ccc(Nc3ncc(-c4ccccc4)o3)cc2)cc1,2.41%
9,Cc1ccc(NC(=O)c2ccoc2)cc1-c1ccc(C(=O)NCC2CC2)cc1,0.72%
10,C/C(Nc1ccc(S(N)(=O)=O)cc1)=C1/C(=O)Nc2ccccc21,4.75%
11,Fc1ccc(-c2c(-c3ccncc3)nc3n2CCS3)cc1,2.15%
12,O=C(Nc1ccc(Oc2ccc3[nH]c(NC(=O)c4ccccc4)nc3c2)cc1)Nc1cc(C(F)(F)F)ccc1F,4.56%
13,O=C1NC(=O)C(c2cccc(Cl)c2)=C1Nc1ccc(Cl)c(C(=O)O)c1,5.8%
14,NS(=O)(=O)c1ccc(Nc2cc(-c3ccc(O)c(F)c3)n[nH]2)cc1,7.59%
15,COC(=O)Nc1nc2ccc(Sc3ccc(NC(=O)Nc4cc(C(F)(F)F)ccc4F)cc3)cc2[nH]1,2.38%
16,Cc1nnc(-c2ccc(C)c(-c3ccc(C(=O)NCc4ccc(Cl)cc4)cc3)c2)o1,3.88%
17,COc1ccc2ncn(-c3cc(O[C@H](C)c4ccccc4Cl)c(C(N)=O)s3)c2c1,3.86%

row,Structure (SMILES),inhibition
1,COc1cc(N2CCN(C(C)C)CC2)ccc1Nc1nc(Nc2ccc(F)cc2C(=O)NC[C@@H](O)CO)c2cc[nH]c2n1,4.23%
2,NS(=O)(=O)c1ccc(N/N=C2\C(=O)Nc3ccc(-c4cnco4)cc32)cc1,38.4%
3,CN1CCN(CCCNc2nc3ccc(Oc4ccc(NC(=O)Nc5cc(C(F)(F)F)ccc5F)cc4)cc3[nH]2)CC1,3.78%
4,Fc1ccc(-c2ncn(C3CCNCC3)c2-c2ccnc(Oc3ccc(Oc4ccccc4)cc3)n2)cc1,2.57%
5,COc1cc(Nc2ncc3c(C)nc(-c4cccc(Oc5ccccc5)c4)n3n2)cc(OC)c1OC,28.8%
6,CCc1ccc(Oc2nccc(-c3c(-c4ccc(F)cc4)ncn3C3CCNCC3)n2)cc1,4.95%
7,Cc1ccc(C(=O)NC(C)C)cc1-c1ccc(C(=O)NCC2CC2)cc1,-1.07%
8,COc1cccc(-n2cnc3c(N/N=C/c4ccncc4)ncnc32)c1,2.56%
9,Fc1ccc(-c2ncn(C3CCNCC3)c2-c2ccnc(Oc3ccc4c(c3)OCO4)n2)cc1,4.07%
10,O=C(NCC1CC1)c1ccc(-c2cccc(C(=O)NC3CC3)c2)cc1,0.69%
11,C#Cc1cccc(Nc2ncnc3ccc(OCCCCNCCS(C)(=O)=O)cc23)c1,8.32%
12,NCc1ccc(-n2c(-c3nonc3N)nc3cnccc32)cc1,11.6%
13,O=C(Nc1n[nH]c2cc(-c3ccccc3)ccc12)C1CC1,8.06%
14,CCS(=O)(=O)c1ccc(OC)c(Nc2ncc(-c3cccc(-c4ccccc4F)c3)o2)c1,5.42%
15,CNC(=O)c1cncc(/C=C/c2c(C)cccc2C)c1,0.94%
16,CCC(=O)Nc1ccc(C)c(-c2ccc(C(=O)NCC3CC3)cc2)c1,2.69%
17,c1ccc(-c2n[nH]cc2-c2ccnc(-c3ccc(OCCN4CCOCC4)cc3)c2)nc1,1.95%

# Molecular target: T2, Testis-specific serine/threonine-protein kinase 1 (Homo sapiens) (UniProt Q9BXA7);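 note: mean percent inhibition of TSSK1, from the GSK PKIS screening dataset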
# T2 sequence (whole entry): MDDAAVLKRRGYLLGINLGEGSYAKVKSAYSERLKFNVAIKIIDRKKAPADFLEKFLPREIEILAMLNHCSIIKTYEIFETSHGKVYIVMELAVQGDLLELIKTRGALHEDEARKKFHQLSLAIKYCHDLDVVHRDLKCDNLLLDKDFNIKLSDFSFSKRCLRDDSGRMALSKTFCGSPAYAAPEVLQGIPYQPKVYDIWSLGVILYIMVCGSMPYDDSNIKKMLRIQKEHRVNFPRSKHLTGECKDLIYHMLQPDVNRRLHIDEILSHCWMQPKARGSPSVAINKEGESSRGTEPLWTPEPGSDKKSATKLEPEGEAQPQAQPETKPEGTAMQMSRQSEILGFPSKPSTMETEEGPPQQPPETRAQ
# Settings: at 0.1 µM
row,Structure (SMILES),inhibition
1,NC(=O)c1cc(-c2ccncc2)cc(-c2ccccc2)c1N,3.7%
2,COc1cc2ncn(-c3cc(OCc4cccs4)c(C(N)=O)s3)c2cc1OC,4.25%
3,COc1ccc(C2=C(N3CCc4ccccc43)C(=O)NC2=O)cc1,4.87%
4,NS(=O)(=O)c1ccc(N/N=C2\C(=O)Nc3ccc(C(=O)NCCCn4ccnc4)cc32)cc1,7.1%
5,O=C(Nc1n[nH]c2nc(-c3ccc(O)cc3)c(Br)cc12)C1CC1,5.99%
6,Clc1ccc(CNc2nccc(-c3cnn4ncccc34)n2)cc1,0.5%
7,CS(=O)(=O)CCNCc1ccc(-c2ccc3ncnc(Nc4ccc(OCc5ccccc5)c(Br)c4)c3c2)o1,2.71%
8,c1ccc(Oc2ccc(Nc3ncc(-c4ccccc4)o3)cc2)cc1,1.11%
9,Cc1ccc(NC(=O)c2ccoc2)cc1-c1ccc(C(=O)NCC2CC2)cc1,1.46%
10,C/C(Nc1ccc(S(N)(=O)=O)cc1)=C1/C(=O)Nc2ccccc21,0.79%
11,Fc1ccc(-c2c(-c3ccncc3)nc3n2CCS3)cc1,2.46%
12,O=C(Nc1ccc(Oc2ccc3[nH]c(NC(=O)c4ccccc4)nc3c2)cc1)Nc1cc(C(F)(F)F)ccc1F,2.04%
13,O=C1NC(=O)C(c2cccc(Cl)c2)=C1Nc1ccc(Cl)c(C(=O)O)c1,4.88%
14,NS(=O)(=O)c1ccc(Nc2cc(-c3ccc(O)c(F)c3)n[nH]2)cc1,-1.37%
15,COC(=O)Nc1nc2ccc(Sc3ccc(NC(=O)Nc4cc(C(F)(F)F)ccc4F)cc3)cc2[nH]1,-0.48%
16,Cc1nnc(-c2ccc(C)c(-c3ccc(C(=O)NCc4ccc(Cl)cc4)cc3)c2)o1,4.06%
17,COc1ccc2ncn(-c3cc(O[C@H](C)c4ccccc4Cl)c(C(N)=O)s3)c2c1,2.29%

row,Structure (SMILES),inhibition
1,COc1cc(N2CCN(C(C)C)CC2)ccc1Nc1nc(Nc2ccc(F)cc2C(=O)NC[C@@H](O)CO)c2cc[nH]c2n1,45.9%
2,NS(=O)(=O)c1ccc(N/N=C2\C(=O)Nc3ccc(-c4cnco4)cc32)cc1,2.73%
3,CN1CCN(CCCNc2nc3ccc(Oc4ccc(NC(=O)Nc5cc(C(F)(F)F)ccc5F)cc4)cc3[nH]2)CC1,0.87%
4,Fc1ccc(-c2ncn(C3CCNCC3)c2-c2ccnc(Oc3ccc(Oc4ccccc4)cc3)n2)cc1,4.18%
5,COc1cc(Nc2ncc3c(C)nc(-c4cccc(Oc5ccccc5)c4)n3n2)cc(OC)c1OC,3.11%
6,CCc1ccc(Oc2nccc(-c3c(-c4ccc(F)cc4)ncn3C3CCNCC3)n2)cc1,3.27%
7,Cc1ccc(C(=O)NC(C)C)cc1-c1ccc(C(=O)NCC2CC2)cc1,-1.97%
8,COc1cccc(-n2cnc3c(N/N=C/c4ccncc4)ncnc32)c1,0.41%
9,Fc1ccc(-c2ncn(C3CCNCC3)c2-c2ccnc(Oc3ccc4c(c3)OCO4)n2)cc1,4.2%
10,O=C(NCC1CC1)c1ccc(-c2cccc(C(=O)NC3CC3)c2)cc1,2.17%
11,C#Cc1cccc(Nc2ncnc3ccc(OCCCCNCCS(C)(=O)=O)cc23)c1,6.03%
12,NCc1ccc(-n2c(-c3nonc3N)nc3cnccc32)cc1,9.68%
13,O=C(Nc1n[nH]c2cc(-c3ccccc3)ccc12)C1CC1,2.16%
14,CCS(=O)(=O)c1ccc(OC)c(Nc2ncc(-c3cccc(-c4ccccc4F)c3)o2)c1,0.94%
15,CNC(=O)c1cncc(/C=C/c2c(C)cccc2C)c1,0.04%
16,CCC(=O)Nc1ccc(C)c(-c2ccc(C(=O)NCC3CC3)cc2)c1,3.66%
17,c1ccc(-c2n[nH]cc2-c2ccnc(-c3ccc(OCCN4CCOCC4)cc3)c2)nc1,-1.9%
